ELG1 DNA repair – blocks ELG1-dependent DNA repair in HEK293T cells | HEK293T ELG1-luciferase reporter, luminescence, 16 h; DNA damage induced by 5-fluorouridine | Potency, µM (titrated, usually from 46.1 µM), for inactives: at the highest dose activity change, negative = inhibition, most hits filed as inhibitors | hit rate 2.3% among 330,000; further: nearly all actives have a fitted effect of over 55% in size
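HEK293T cells expressing luciferase-tagged ELG1 (2,000/well) received 5-Fluorouridine plus compound or DMSO for 16 hr at 37 °C. Luciferase was read by ONE-Glo luminescence after 30 min at room temperature.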
TDP1 cell noCPT – qHTS for Inhibitors of human tyrosyl-DNA phosphodiesterase 1 (TDP1): qHTS in cells in absence of CPT; DT40 Tdp1-/- hTDP1 cells, no CPT, ATP luminescence, 48 h; hit rate 15% among 420,000; Potency, µM (titrated, usually from 46.2 µM), inactives show at the highest dose activity change, negative = growth inhibition, actives largely listed as inhibitors; AID 686978, 2013; further: nearly all actives have a fitted effect of over 55% in size
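Stably hTDP1-transfected Tdp1-null chicken DT40 cells were treated with library compounds minus camptothecin and grown for at least 48 hr at 37 °C, after which cellular ATP was quantified by luminescence.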
VP16 counter – Gal4-VP16 reporter inhibition counter-screen; Drosophila S2 Gal4-VP16 UAS-luciferase, luminescence, 20 h; Potency, µM (series often up to 53.6 µM), inactives show at the highest dose activity, negative = inhibition, usual class: inhibitors; hit rate 3.5% among 310,000; AID 2546;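 further: Gal4-VP16 expression switched on by copper sulfate through the metallothionein promoter; nearly all actives have a fitted effect of over 50% in size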
DT40 TDP1 CPT – DT40-hTDP1 cell growth loss with CPT. chicken DT40 Tdp1-/-;hTDP1 cells + 20 nM CPT, ATP luminescence, 48 h. Potency, µM (titrated, usually from 46.2 µM), for inactives: at the top dose activity change, negative = growth inhibition, actives largely listed as inhibitors. hit rate 12% among 420,000. AID 686979; further: nearly all actives have a fitted effect of over 55% in size
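Chicken DT40 Tdp1-/- cells complemented with human TDP1, 400 cells/well, exposed to compounds plus 20 nM camptothecin for at least 48 h at 37 C; viability read as ATP content by CellTiter-Glo luminescence.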
RORg inh – ROR gamma (mouse) transcription inhibition. Drosophila S2 Gal4-RORgamma UAS-luciferase reporter, 20 h. P51450. hit rate 5.4% among 310,000. Potency, µM (series often up to 53.6 µM), without a hit: top-dose activity change, negative = inhibition, usual class: inhibitors; further: nearly all actives have a fitted effect of over 60% in size
Target sequence (P51450 whole entry, looked up, the tested form may be a part): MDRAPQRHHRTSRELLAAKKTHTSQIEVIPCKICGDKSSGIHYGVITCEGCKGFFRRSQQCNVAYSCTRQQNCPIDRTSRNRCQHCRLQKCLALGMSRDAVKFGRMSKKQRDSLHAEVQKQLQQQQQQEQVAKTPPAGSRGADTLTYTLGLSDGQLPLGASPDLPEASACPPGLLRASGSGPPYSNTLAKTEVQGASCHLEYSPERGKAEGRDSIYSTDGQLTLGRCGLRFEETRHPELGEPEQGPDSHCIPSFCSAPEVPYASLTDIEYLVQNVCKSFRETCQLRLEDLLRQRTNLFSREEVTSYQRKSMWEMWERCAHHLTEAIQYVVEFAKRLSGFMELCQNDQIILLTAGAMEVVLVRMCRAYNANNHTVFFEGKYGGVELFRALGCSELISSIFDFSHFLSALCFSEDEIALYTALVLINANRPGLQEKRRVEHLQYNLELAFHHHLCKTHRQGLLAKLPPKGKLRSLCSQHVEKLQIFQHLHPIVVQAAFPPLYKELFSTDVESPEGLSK
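Stably transfected Drosophila Schneider cells are the test system, with ROR gamma fused to Gal4 and luciferase under UAS control; luminescence is read after 20 hr of 700 uM copper sulfate induction at ambient temperature.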
ALOX12 inh – inhibitors of human 12S-lipoxygenase ALOX12. hit rate 1.1% among 580,000. P18054. AID 1671190. Potency, µM (highest dose often 108 µM), for inactives: top-dose activity change, negative = inhibition, usual class: inhibitors. purified 12hLO, xylenol orange hydroperoxide absorbance
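Purified human 12hLO (150 nM final) in 25 mM Hepes, 0.01% Triton X-100, pH 7.0 was preincubated 15 min at room temperature with compound. Then 40 uM arachidonic acid was added, 30 min. Hydroperoxide was read by Fe-XO absorbance ratio 573/405 nm.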
Active calls of the source: *; u = inconclusive; x = no result shown; [ ] = another dose, or the depositor's remark. Most compounds without a hit are left out; they make up all but 15% or so of the library. The call rests on the fitted dose curve; in most records, active means well fitted curve in the direction sought with a large enough effect; inconclusive means small, poorly fitted or top-dose-only effect, or another doubt; inactive means no such curve, though single readings can be large; an effect the other way counts as inactive or inconclusive. On the % scale 0 is the no-effect control and ±100 the full control effect; potency means the concentration at half of the fitted maximal effect.

SMILES	ELG1 DNA repair	TDP1 cell noCPT	VP16 counter	DT40 TDP1 CPT	RORg inh	ALOX12 inh
COCCn1c(=O)c2c(nc(-n3nc(C)cc3C)n2Cc2ccc(OC)cc2)n(C)c1=O	x	x	x	x	x	-5%
O=C(O)c1ccc2c(c1)c(C(C(=O)O)N1CCN(c3ncccn3)CC1)cn2Cc1ccccc1 (stereo not drawn)	x	x	x	x	x	-13%
CCOC(=O)N1CCN(C(=O)C[C@@H]2C[C@@]3(C(=O)OC)CC(C)(C)CC=C3N(Cc3ccc4c(c3)OCO4)C2=O)CC1	x	18µM*	x	12µM*	x	1%
Cc1ccc(CCC(=O)Nc2nccs2)o1	11%	-16%	28µM*	-20%	-1%	-14%
Fc1cccc(Cl)c1CNc1ccc(N2CCCC2)cc1	u	9.2µM*	6%	2.3µM*	-33%	32µM*
COc1ccc(C(O)Cn2c(=N)n(CCCN(C)C)c3ccccc32)cc1 (stereo not drawn)	2%	u	-6%	u	-1%	-2%
COc1ccc(/C=C2\SC(=S)N(CCCCCC(=O)Nc3cc(C)on3)C2=O)cc1OC	1%	-28%	-10%	-18%	8%	-7%
COCCOC1CN(C2CCN(Cc3ccccc3)CC2)C12CCCCC2 (stereo not drawn)	x	x	x	x	x	62%
O=C(CCc1ncc(-c2ccccc2F)o1)N1CCN(c2ccc([N+](=O)[O-])cc2)CC1	x	x	x	x	x	-1%
COc1ccc(CN2CCN(c3ccccn3)CC2)c(OC)c1C	u	13µM*	8%	u	13%	-1%
Cc1cc(=O)n2c3c(c4c(cc13)c(CN(C)C)cc(=O)n4C)OC2	x	6.5µM*	x	8.2µM*	x	18%
COCCCNC(=O)c1cc(Cc2ccccc2)sc1N	x	u	x	u	x	-27%
Cc1sc2ncnc(N3CCC(C(=O)NNC(=O)c4ccc(Cl)cc4)CC3)c2c1C	u	15µM*	x	16µM*	x	1%
CCOC(=O)c1ccccc1NC(=O)c1cc2sccc2n1C	0%	-29%	-2%	0%	35%	21%
CN(CC(=O)Nc1ccc(Cl)c(S(=O)(=O)N2CCOCC2)c1)C(=O)c1ccc(C#N)cc1	u	26%	x	-3%	x	1%
COc1cccc(C(=O)N2CCC(C(=O)Nc3cccc(Cl)c3)CC2)c1	x	23µM*	x	10µM*	x	7%
CC1CN(S(=O)(=O)c2cccc(C(=O)OC/C(O)=C(\C#N)c3nc4ccccc4[nH]3)c2)CC(C)O1 (stereo not drawn)	u	u	u	u	11µM*	13%
O=C(Nc1nnc(-c2ccc(F)cc2)o1)c1cc(Cl)sc1Cl	u	21µM*	2.5µM*	26µM*	3.2µM*	20%
COc1ccc(OC)c(-n2c(-c3ccccc3)n[nH]c2=S)c1	-1%	-4%	u	9%	10µM*	u
CC(C)N=C1NN=C(c2ccc(F)cc2)CS1	u	23µM*	u	18µM*	7.1µM*	-17%
OC(COc1ccccc1)CN(Cc1ccccc1)CC(O)COc1ccccc1 (stereo not drawn)	u	21µM*	x	16µM*	x	-3%
CCCCOCCCNC(=O)C[C@@H]1C[C@@]2(C(=O)OCC)CCC=C2N(Cc2ccc3c(c2)OCO3)C1=O	x	16µM*	x	21µM*	x	u
O=C(N/N=C/c1c(O)ccc2ccccc12)C(=O)N1CCCC1	x	u	x	u	x	2%
CCOC(=O)c1cc(-c2ccccc2)n(CCC(=O)Nc2nc3c(C)cccc3s2)c1C	x	13µM*	x	13µM*	x	u
O=C(c1cncc(Br)c1)N1CCC(n2c(=O)[nH]c3ccccc32)CC1	x	x	x	x	x	6%
SMILES	ELG1 DNA repair	TDP1 cell noCPT	VP16 counter	DT40 TDP1 CPT	RORg inh	ALOX12 inh
O=C(CSCc1cnn(-c2ccccc2)c1-n1cccc1)NCc1ccccc1F	x	u	x	u	x	-22%
Cc1cccc(OCCc2noc(C3CCN(C(=O)C4CCCC4)C3)n2)c1 (stereo not drawn)	x	x	x	x	x	28%
Cc1ccc(N(CC(=O)Nc2ccc3c(c2)OCCO3)S(=O)(=O)c2c(C)noc2C)cc1	16µM*	u	-13%	u	19%	-2%
COc1ccc(N2CCN(C(=O)c3cccc(Cn4cc(Cl)cn4)c3)CC2)cc1	x	23µM*	6%	u	u	-27%
O=C(Nc1ccccc1F)C(Cc1ccccc1)n1cccc1 (stereo not drawn)	x	15µM*	x	u	x	u
CS(=O)(=O)c1nc2ccccc2n1Cc1ccccc1	-10%	-1%	0%	u	0%	-19%
COc1ccc(-c2oc3ncnc(NCCN4CCOCC4)c3c2-c2ccc(OC)cc2)cc1	u	15µM*	-2%	u	-14%	x
Cc1ccc(-n2cc(C(=O)c3cc(Cl)ccc3O)cc(C#N)c2=O)cc1	-7%	23µM*	u	21µM*	u	u
O=C(CC1SC(N2CCCC2)=NC1=O)Nc1ccc(C(=O)NCc2ccccc2F)cc1 (stereo not drawn)	x	3%	x	-2%	x	12%
CCc1ccccc1-n1cnc2cc(C(=O)NC3CCCCCC3)ccc21	x	23µM*	x	u	x	-19%
CCOC(=O)c1cc(C)n(CC2CCC(C(=O)Nc3ccc(OCC)cc3)CC2)c1C (stereo not drawn)	x	21µM*	x	16µM*	x	-26%
Cc1cccc(Oc2coc3cc(OC(C)C(=O)OCCC(C)C)ccc3c2=O)c1 (stereo not drawn)	x	x	x	x	x	5%
CCN(CC)C(=O)[C@@H]1CCC[C@@H](NC(=O)c2cc(C)on2)CN(C)C(=O)C1	x	x	x	x	x	37%[176 µM]
CC(=O)Nc1ccc(C(=O)N2CCC3(CC2)N=C(c2cccc(Br)c2)NO3)cc1	x	x	x	x	x	25%
COc1ccc(C(=O)NC(=S)NNC(=O)c2cccc(C)c2)cc1	x	23µM*	x	26µM*	x	u
COc1ccc(/C=C/C(=O)NC(=S)NNC(=O)c2cccnc2)cc1	1%	u	-43%	u	-3%[10 µM]	-5%
O=C(CCc1c[nH]c2ccccc12)OCc1ccccc1	x	x	x	x	x	-26%
O=C1COCCN1c1cc(-c2cccc(F)c2)cn2cncc12	x	x	x	x	x	15%[176 µM]
COc1ccc(C)cc1NC(=O)Cn1c(-c2ccc(F)cc2)nc(C)c(CCO)c1=O	x	x	x	x	x	9%
CCOc1ccc2[nH]c(=O)c(CN(Cc3ccco3)C(CC)c3nnnn3Cc3ccccc3)cc2c1 (stereo not drawn)	u	u	-11%	u	10%	-11%
CN(C)C1(c2nnnn2-c2ccc3c(c2)OCCO3)C2CC3CC(C2)CC1C3 (stereo not drawn)	x	x	x	x	x	-30%
Cc1ccc(C2=CC(=O)C[C@H](c3ccc4c(c3)OCO4)C2)cc1	u	u	x	u	x	-8%
O=C(NCc1ccc2[nH]c3c(c2c1)CCCC3)c1ccc(S(=O)(=O)N2CCCC2)cc1	-11%	u	9%	u	u	-2%
COc1ccc(C2(C(=O)N3CCCC(C(=O)NCc4ccccc4)CCNC(=O)CC3)CC2)cc1 (stereo not drawn)	x	x	x	x	x	2%
CCOC(=O)c1c(C)[nH]c(CCC(=O)NCc2ccc(CC)cc2)c1C	x	18µM*	x	u	x	-21%

Screens: PubChem BioAssay, National Center for Advancing Translational Sciences (NCATS)
